Out of some 5,500 compounds screened, about 2,000 (36%) were called active. Roughly 18% stayed inconclusive and do not appear here. Some of the results follow. Unmarked numbers belong to inactive results. No stated cut-off is given here; in the data, active means normalized growth mostly below about 0.91 (no sharp cut-off); inconclusive means no clear call, values can overlap the other calls; inactive means mostly above about 0.92.
Experiment: chemical genetic growth profiling, strain panel (AID 1159580);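 further: tested at 20 µM; growth read once vehicle control cultures reached saturation at 30 °C; 1 = growth at the plate median or of vehicle wells; lower values mean less growth of the strain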
Conditions: growth OD

## CC(NCCC(c1ccccc1)c1ccccc1)c1ccccc1 (configuration not stated)
S. cerevisiae deletion strains, locus YJR075W, strain HOC1, hits give low values
  normalized growth: 0.875 (active)
S. cerevisiae deletion strains, locus YKL009W, strain mrt4, hits give low values
  normalized growth: 0.944
S. cerevisiae deletion strains, locus YKL068W, hits give low values
  normalized growth: 0.981
S. cerevisiae deletion strains, locus YKL085W, strain MDH1 (second series), hits give low values
  normalized growth: 0.985
S. cerevisiae deletion strains, locus YKL085W, strain MDH1, hits give low values
  normalized growth: 0.985
S. cerevisiae deletion strains, locus YKL160W, strain elf1, hits give low values
  normalized growth: 0.908
S. cerevisiae deletion strains, locus YKL190W, strain CNB1, hits give low values
  normalized growth: 0.988
S. cerevisiae deletion strains, locus YKR001C, strain vps1, hits give low values
  normalized growth: 0.936
S. cerevisiae deletion strains, locus YKR026C, strain gcn3, hits give low values
  normalized growth: 1.01
S. cerevisiae deletion strains, locus YKR091W, strain srl3, hits give low values
  normalized growth: 1
S. cerevisiae deletion strains, locus YLL001W, strain dnm1, hits give low values
  normalized growth: 0.945
S. cerevisiae deletion strains, locus YLL026W, hits give low values
  normalized growth: 0.981
S. cerevisiae deletion strains, locus YLL041C, strain sdh2, hits give low values
  normalized growth: 0.997
S. cerevisiae deletion strains, locus YLR027C, strain aat2, hits give low values
  normalized growth: 0.934
S. cerevisiae deletion strains, locus YLR039C, strain RIC1, hits give low values
  normalized growth: 1.28
S. cerevisiae deletion strains, locus YLR058C, strain SHM2, hits give low values
  normalized growth: 0.958
S. cerevisiae deletion strains, locus YLR102C, strain apc9, hits give low values
  normalized growth: 0.985
S. cerevisiae deletion strains, locus YLR113W, strain HOG1, hits give low values
  normalized growth: 1.01
S. cerevisiae deletion strains, locus YLR221C, strain rsa3, hits give low values
  normalized growth: 0.937
S. cerevisiae deletion strains, locus YLR258W, strain gsy2, hits give low values
  normalized growth: 0.974
S. cerevisiae deletion strains, locus YLR262C, strain YPT6 (second series), hits give low values
  normalized growth: 0.986
S. cerevisiae deletion strains, locus YLR262C, strain YPT6, hits give low values
  normalized growth: 1.16
S. cerevisiae deletion strains, locus YLR268W, strain sec22, hits give low values
  normalized growth: 0.989
S. cerevisiae deletion strains, locus YLR320W, strain mms22, hits give low values
  normalized growth: 0.898
S. cerevisiae deletion strains, locus YLR330W, strain CHS5, hits give low values
  normalized growth: 0.992
S. cerevisiae deletion strains, locus YLR342W, strain FKS1 (second series), hits give low values
  normalized growth: 0.885
S. cerevisiae deletion strains, locus YLR342W, strain FKS1, hits give low values
  normalized growth: 0.993
S. cerevisiae deletion strains, locus YLR357W, strain rsc2, hits give low values
  normalized growth: 1
S. cerevisiae deletion strains, locus YLR370C, strain arc18, hits give low values
  normalized growth: 0.822 (active)
S. cerevisiae deletion strains, locus YLR371W, strain rom2, hits give low values
  normalized growth: 0.97
S. cerevisiae deletion strains, locus YLR384C, strain iki3, hits give low values
  normalized growth: 1
S. cerevisiae deletion strains, locus YLR418C, strain cdc73, hits give low values
  normalized growth: 0.857
S. cerevisiae deletion strains, locus YML016C, strain PPZ1, hits give low values
  normalized growth: 0.977
S. cerevisiae deletion strains, locus YML032C, strain rad52, hits give low values
  normalized growth: 0.937
S. cerevisiae deletion strains, locus YML120C, strain ndi1, hits give low values
  normalized growth: 0.886 (active)
S. cerevisiae deletion strains, locus YML124C, strain tub3, hits give low values
  normalized growth: 0.991
S. cerevisiae deletion strains, locus YMR058W, strain fet3, hits give low values
  normalized growth: 0.849 (active)
S. cerevisiae deletion strains, locus YMR078C, strain ctf18, hits give low values
  normalized growth: 0.99
S. cerevisiae deletion strains, locus YMR125W, strain sto1, hits give low values
  normalized growth: 0.946
S. cerevisiae deletion strains, locus YMR129W, hits give low values
  normalized growth: 0.997
S. cerevisiae deletion strains, locus YMR205C, strain PFK2, hits give low values
  normalized growth: 0.963
S. cerevisiae deletion strains, locus YMR223W, strain ubp8, hits give low values
  normalized growth: 0.933
S. cerevisiae deletion strains, locus YMR231W, strain pep5, hits give low values
  normalized growth: 0.731 (active)
S. cerevisiae deletion strains, locus YMR263W, strain SAP30, hits give low values
  normalized growth: 0.942
S. cerevisiae deletion strains, locus YMR307W, strain GAS1, hits give low values
  normalized growth: 0.986
S. cerevisiae deletion strains, locus YNL067W, strain RPL9B, hits give low values
  normalized growth: 0.948
S. cerevisiae deletion strains, locus YNL071W, strain lat1, hits give low values
  normalized growth: 0.953
S. cerevisiae deletion strains, locus YNL128W, strain TEP1, hits give low values
  normalized growth: 0.884
S. cerevisiae deletion strains, locus YNL153C, strain GIM3, hits give low values
  normalized growth: 0.921
S. cerevisiae deletion strains, locus YNL183C, strain NPR1, hits give low values
  normalized growth: 0.933
S. cerevisiae deletion strains, locus YNL209W, strain ssb2, hits give low values
  normalized growth: 0.888 (active)
S. cerevisiae deletion strains, locus YNL233W, strain BNI4, hits give low values
  normalized growth: 0.927
S. cerevisiae deletion strains, locus YNL248C, strain rpa49, hits give low values
  normalized growth: 0.904
S. cerevisiae deletion strains, locus YNL250W, strain rad50, hits give low values
  normalized growth: 0.943
S. cerevisiae deletion strains, locus YNL271C, strain bni1, hits give low values
  normalized growth: 0.99
S. cerevisiae deletion strains, locus YNL298W, strain CLA4, hits give low values
  normalized growth: 0.974
S. cerevisiae deletion strains, locus YNL307C, strain MCK1, hits give low values
  normalized growth: 0.974
S. cerevisiae deletion strains, locus YNL322C, strain KRE1 (second series), hits give low values
  normalized growth: 1.03
S. cerevisiae deletion strains, locus YNL322C, strain KRE1, hits give low values
  normalized growth: 0.97
S. cerevisiae deletion strains, locus YNR049C, strain mso1, hits give low values
  normalized growth: 1
S. cerevisiae deletion strains, locus YNR052C, strain pop2, hits give low values
  normalized growth: 0.92
S. cerevisiae deletion strains, locus YOL006C, strain TOP1, hits give low values
  normalized growth: 0.468 (active)
S. cerevisiae deletion strains, locus YOL012C, strain htz1
  normalized growth: 0.924
S. cerevisiae deletion strains, locus YOL147C, strain pex11, hits give low values
  normalized growth: 1
S. cerevisiae deletion strains, locus YOR001W, strain rrp6, hits give low values
  normalized growth: 0.887 (active)
S. cerevisiae deletion strains, locus YOR061W, strain CKA2, hits give low values
  normalized growth: 0.938
S. cerevisiae deletion strains, locus YOR069W, strain VPS5, hits give low values
  normalized growth: 0.986
S. cerevisiae deletion strains, locus YOR070C, strain gyp1, hits give low values
  normalized growth: 0.908 (active)
S. cerevisiae deletion strains, locus YOR080W, strain dia2, hits give low values
  normalized growth: 1
S. cerevisiae deletion strains, locus YOR083W, strain WHI5, hits give low values
  normalized growth: 0.846 (active)
S. cerevisiae deletion strains, locus YOR106W, strain vam3, hits give low values
  normalized growth: 0.618 (active)
S. cerevisiae deletion strains, locus YOR136W, strain idh2, hits give low values
  normalized growth: 0.907 (active)
S. cerevisiae deletion strains, locus YOR144C, strain elg1, hits give low values
  normalized growth: 0.989
S. cerevisiae deletion strains, locus YOR184W, strain ser1, hits give low values
  normalized growth: 1.01
S. cerevisiae deletion strains, locus YOR231W, strain MKK1, hits give low values
  normalized growth: 0.992
S. cerevisiae deletion strains, locus YOR265W, strain rbl2, hits give low values
  normalized growth: 1
S. cerevisiae deletion strains, locus YOR270C, strain vph1, hits give low values
  normalized growth: 0.375 (active)
S. cerevisiae deletion strains, locus YOR290C, strain snf2, hits give low values
  normalized growth: 0.837 (active)
S. cerevisiae deletion strains, locus YOR316C, strain cot1, hits give low values
  normalized growth: 0.98
S. cerevisiae deletion strains, locus YPL051W, strain arl3, hits give low values
  normalized growth: 0.767 (active)
S. cerevisiae deletion strains, locus YPL055C, strain LGE1, hits give low values
  normalized growth: 0.782
S. cerevisiae deletion strains, locus YPL078C, strain atp4, hits give low values
  normalized growth: 0.939
S. cerevisiae deletion strains, locus YPL106C, strain sse1, hits give low values
  normalized growth: 1.08
S. cerevisiae deletion strains, locus YPL240C, strain hsp82, hits give low values
  normalized growth: 0.999
S. cerevisiae deletion strains, locus YPL241C, strain CIN2, hits give low values
  normalized growth: 0.985
S. cerevisiae deletion strains, locus YPL256C, strain CLN2, hits give low values
  normalized growth: 0.972
S. cerevisiae deletion strains, locus YPR119W, strain clb2, hits give low values
  normalized growth: 0.994
S. cerevisiae deletion strains, locus YPR141C, strain kar3, hits give low values
  normalized growth: 0.969
S. cerevisiae deletion strains, locus YPR163C, strain tif3, hits give low values
  normalized growth: 0.872 (active)
S. cerevisiae deletion strains, locus YPR167C, strain met16, hits give low values
  normalized growth: 0.977
S. cerevisiae deletion strains, strain wtn01, hits give low values
  normalized growth: 0.964
S. cerevisiae strains, strain wild type, hits give low values
  normalized growth: 0.974

From PubChem BioAssay AID1159580 (chemical genetic matrix, 2015)
